Measurements reported in the supplement of paper PMC6555819.

Legend:
Experiment in all cases: PBM binding z-score (relative to random genomic background probes); higher = stronger binding; sequences stand for … in GC…GCGATTGACAGCGTAGAATGAAGG
[1] = tested on: FXR:RXRa (NR concentration 270 nM, RXRa partner concentration 90 nM)
Outline: (§1)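 Regression normalization was applied to scanned fluorescence from custom Agilent 4×180K protein-binding microarrays. Before scanning, arrays were incubated 1 h with ligand-free nuclear receptor dimers, and binding was detected with antibodies against each partner (one per run). Binding z-scores use the random background probes as reference.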

[2] = tested on: LXRa:RXRa (NR concentration 270 nM, RXRa partner concentration 90 nM)
Outline: as §1

[3] = tested on: LXRa homodimer (NR concentration 270 nM)
Outline: as §1

[4] = tested on: LXRb:RXRa (NR concentration 270 nM, RXRa partner concentration 90 nM)
Outline: as §1

[5] = tested on: LXRb homodimer (NR concentration 270 nM)
Outline: as §1

[6] = tested on: PPARa:RXRa (NR concentration 270 nM, RXRa partner concentration 90 nM)
Outline: as §1

[7] = tested on: PPARg:RXRa (NR concentration 180 nM, RXRa partner concentration 90 nM)
Outline: as §1

[8] = tested on: PPARg:RXRa 270nM:90nM, anti-RXR (NR concentration 270 nM, RXRa partner concentration 90 nM)
Outline: as §1

[9] = tested on: PPARg:RXRa 30nM:10nM, anti-RXR (NR concentration 30 nM, RXRa partner concentration 10 nM)
Outline: as §1

[10] = tested on: PPARg:RXRa 90nM:30nM, anti-RXR (NR concentration 90 nM, RXRa partner concentration 30 nM)
Outline: as §1

[11] = tested on: PPARg:RXRa DBDmut IVT, anti-RXR (DBD mutation: RXRa K156A/R161A, NR concentration 270 nM, RXRa partner concentration 90 nM)
Outline: as §1

[12] = tested on: PPARg:RXRa IVT, anti-PPARg (NR concentration 270 nM, RXRa partner concentration 90 nM)
Outline: as §1

[13] = tested on: PPARg DBDmut:RXRa IVT, anti-PPARg (DBD mutation: PPARg1 K132A/R137A, NR concentration 270 nM, RXRa partner concentration 90 nM)
Outline: as §1

[14] = tested on: PPARg DBDmut IVT, anti-PPARg (DBD mutation: PPARg1 K132A/R137A, NR concentration 270 nM)
Outline: as §1

[15] = tested on: PPARg homodimer (NR concentration 180 nM)
Outline: as §1

[16] = tested on: PXR:RXRa (NR concentration 270 nM, RXRa partner concentration 90 nM)
Outline: as §1

[17] = tested on: PXR homodimer (NR concentration 270 nM)
Outline: as §1

[18] = tested on: RARa:RXR (NR concentration 270 nM, RXRa partner concentration 90 nM)
Outline: as §1

[19] = tested on: RARa homodimer (NR concentration 270 nM)
Outline: as §1

[20] = tested on: RARb:RXRa (NR concentration 270 nM, RXRa partner concentration 90 nM)
Outline: as §1

Sequence	PBM binding z-score [1]	PBM binding z-score [2]	PBM binding z-score [3]	PBM binding z-score [4]	PBM binding z-score [5]	PBM binding z-score [6]	PBM binding z-score [7]	PBM binding z-score [8]	PBM binding z-score [9]	PBM binding z-score [10]	PBM binding z-score [11]	PBM binding z-score [12]	PBM binding z-score [13]	PBM binding z-score [14]	PBM binding z-score [15]	PBM binding z-score [16]	PBM binding z-score [17]	PBM binding z-score [18]	PBM binding z-score [19]	PBM binding z-score [20]
TCTAGTTGGTCAAAGGTGACACACTCGAAATGCG	1.46	1.67	0.489	2.08	0.376	4.71	8.48	8.54	8.19	8.69	3.81	4.76	1.03	1.64	2.13	2.14	0.548	2.88	1.33	2.38
TGTTGTAGATCAAAGGTTAAGAAAGCCGAAGCCT	1.59	2.17	0.185	1.96	0.623	4.47	7.96	7.88	7.16	9.01	-0.0218	3.76	0.531	0.517	1.54	2.04	0.18	2.87	0.902	1.89
CCTACTGGGCCAAAAAGGTCAGTGATGCCGATAA	1.31	1.9	0.693	2.27	-0.789	3.36	2.04	2.9	0.549	1.83	3.45	3.63	-0.398	-1.18	2.33	2.55	0.561	3.29	1.18	3.67
ATTCAAAGTTCATCTAGGTAACGTAAGATATGCT	6.71	6.24	6.17	3.99	2.84	4.52	4.18	4.51	1.84	3.39	0.894	2.97	2.38	1.91	2.88	4.96	7.34	3.44	1.89	4.93
ACTTTTAGTTGACTTAGGGCAACCGATACGACGC	0.918	0.796	0.546	0.578	1.38	0.361	0.9	0.521	0.607	0.54	0.679	0.936	1.38	1.82	0.639	0.436	0.106	0.954	0.984	1.23
AGAGTGAGGTTATACGTAGATCAGGGAAGAAAGT	2.32	2.18	0.433	2.06	0.71	2.91	1.11	1.19	0.329	0.849	0.49	0.769	1.06	0.722	1.66	1.39	1.28	1.65	1.14	1.78
GCATATAGGTAATAAAAGGTGAAAGTCCGATTGT	1.12	4.97	0.418	1.97	-0.165	2.47	1.65	2.12	0.664	1.72	3.99	3.33	0.83	0.676	1.38	0.771	0.163	2.04	0.974	1.12
CGTACTAGGTCATCCAGGACAGTGAATACATTGA	4.17	2.58	0.958	2.46	0.292	4.53	6.87	5.33	3.15	5.25	7.23	7.74	1.93	1.33	2.23	1.87	0.94	2.45	0.55	3.8
CCTGCTAGGTAAATGGTCAGCTAAAGCAGCTCGC	-0.299	-0.376	-0.748	-0.628	-0.539	-0.0599	0.476	1.64	0.189	1.31	1.07	0.489	-1.23	-1.53	0.311	-0.268	-0.537	-0.118	-0.6	0.261
GGAACGAGGGCATTCGCGTTGATAGCATGGCGAT	0.794	1.04	-0.65	0.18	-0.618	1.5	0.776	0.655	-0.361	0.136	2.08	1.86	-0.525	-0.616	-0.126	0.744	-0.0684	0.449	-0.431	1.71
ATCCAAAGGTCGTGAGGTGAGTATACAGAAAGGC	5.79	4.82	0.975	3.77	0.687	5.37	5.62	5.62	2.33	4.08	0.752	2.92	1.39	0.827	1.97	3.64	0.629	4.91	1.46	4.4
TCTCGGGGGACACGAAGGTCAGAGCTTTCCAGAG	2.9	2.88	0.575	4.36	6.23	3.77	1.86	3.73	3.31	3.45	2.39	3.51	2.53	5.36	2.05	3.27	1.24	3.29	0.556	3.73
CCTAGCAGGCCGATCTGGGTCACTCAAGGCTTGA	0.827	0.587	-0.575	0.613	-0.973	2.6	1.46	1.5	-0.37	0.546	2.8	4.02	-0.802	-1.18	0.337	0.634	-0.34	1.27	-0.893	1.06
CCGACTGGGGCAAAGGTTACCCTACTCAGTACGA	1.55	1.36	0.204	1.69	-1.04	4.95	10.4	8.13	8.18	9.15	4.37	5.45	-0.494	-0.866	0.732	1.9	-0.0869	3.02	-0.235	2.1
TTACCAAGATGAAAGGTCGTTGATGCACGCCTTG	1.32	1.82	0.225	1.6	-0.121	3.04	3.53	5.28	3.89	5.86	0.675	1.47	0.794	0.0757	1.13	2.08	0.245	2.24	0.444	1.55
GCAGACAGGAGAAACGCAGGTAACTCAGGGTGGC	-0.504	-0.393	-0.471	-0.777	-1.34	-0.523	0.376	-0.659	-0.781	-0.611	-0.542	-0.859	-0.9	-0.99	-0.201	-0.694	-0.412	-0.368	-1.26	-0.624
TCTAGTTGGTCACGGAGGTCACATACGACGGGTA	3.08	3.35	2.47	3.46	0.637	3.93	3.1	3.94	3.8	3.63	2.69	4.21	1.22	1.14	2.46	4.38	1.7	4.13	1.16	3.84
CTACCAAGGTGTACAAGGTCGTTGATTACTATTC	0.534	0.766	0.255	1.26	-0.288	1.31	0.268	0.583	-0.154	0.498	0.458	0.771	0.278	0.0269	0.61	1.61	1.18	1.47	0.124	0.901
TCATATAGGTAAAAAGTGAAAGTCGGTGTGGTAA	1.13	1.01	0.0735	0.858	-0.108	2.62	3.5	5.44	5.22	5.77	4.48	2.54	1	0.168	0.986	0.581	0.658	0.666	0.947	0.366
ATACCAAGGTGATCGTCAGGTCGTTGATACTAAC	1.07	0.928	0.311	0.454	-0.244	0.892	0.38	0.265	0.184	0.227	0.522	1.08	0.616	-0.131	0.369	1.24	0.399	1.23	-0.256	1.12
CGACCAAGGTCAATGCTAGGTCAGTGAAAGCATT	6.54	5.4	1.97	3.95	0.214	4.99	3.99	4.62	1.63	3.37	3.29	3.59	-0.925	-0.0967	4.22	4.59	0.845	5.71	0.803	5.03
CCTGCTAGGTCATGGACAGCTAATCTACAGTATG	3.61	2.77	-0.434	1.75	-0.251	3.61	2.53	2.8	0.906	1.75	4.72	3.72	0.434	0.0292	0.812	1.4	-0.443	2.53	0.184	3.84
GCTGCTAGGTCAGGTTGGTGAGCTAACGGGTACG	1.04	0.598	-0.365	0.053	-0.485	1.22	0.336	0.876	-0.603	0.225	2.52	1.93	-0.822	-0.37	0.201	0.142	-0.5	0.873	-0.817	3.24
CAAACTCGGTCACCGGAAGGTCAAAGTCCGCATG	4.53	5.04	4.93	3.86	1.28	4.39	3.62	4.26	1.23	3.26	4.82	5.21	0.644	0.562	4.4	4.75	1.84	5.66	1.31	4.61
GATACAGGGTCAGCTAGAGGCCTGAGTATGGAAA	4.07	2.14	-0.546	1.75	-0.639	4.25	3.02	2.86	0.545	1.56	1.41	1.85	-0.274	-0.805	1.14	1.73	-0.266	2.75	-0.534	3.74
ATGTCTAGGTAACCAAGTTCAGTGAATGCCGAAC	0.425	0.708	0.547	0.184	0.286	1.08	0.622	0.664	-0.0406	0.432	2.35	2.35	0.0462	-0.029	0.338	2	1.53	0.884	-0.202	1.21
ACTTACGGGTCAACGAGGTTATAGCACGCGTATA	6.51	5.39	0.989	4.36	0.794	5.52	5.71	5.48	2.87	4.14	3.5	4.09	1.65	1.55	2.55	5.1	3.34	5.39	1.16	4.13
GCAGACAGGTGAAACGCAGGTAACTCCGGGTGGC	-0.276	0.017	-0.496	-0.36	-1.37	0.805	0.312	0.0906	-0.41	-0.188	0.8	0.556	0.467	-0.826	-0.848	-0.493	-0.692	0.064	-0.954	0.484
GCTGCTAGGTCAGGTTCGTCAGCTAACGGGTACG	1.58	0.945	-0.287	0.33	-0.46	1.6	0.685	1.21	-0.222	0.283	3.23	2.23	-0.735	-0.897	0.459	0.538	-0.243	0.887	-0.894	3.17
